PD-1 reverse act = reversal of PD-1 mediated T-cell inhibition; primary human CD4 T cells, PD-L1 beads, CellTiter-Glo 96 h; activation, % (test concentration not listed); 29,000 tested, under 10 active; AID 2316; call rule not given here;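 also: 0% = median vehicle wells and 100% = positive control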
MITF inh = blocks MITF activity; AID 2240; inhibition, % (concentration not given with the values); hit rate 0.28% among 37,000; TRPM1 promoter luciferase, luminescence, 24 h; in the data active = inhibition above about 85%; inconclusive = no clear call, values can overlap the other calls; inactive = below about 68%;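 also: human melanocyte line stably carrying TRPM1 promoter luciferase reporter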
Shh pathway inh = blocks Sonic Hedgehog signaling | Shh-LIGHT2 Gli-luciferase reporter, 30 h | inhibition, % (test concentration not listed) | hit rate 2.1% among 22,000 | AID 2313;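 active = mean inhibition across valid replicates above about 65%, limit read from the data; inconclusive = mean under the limit, yet half or more replicates past it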;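 also: pathway switched on by Shh-conditioned medium diluted 1 in 25 in low serum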
* = called active by the depositor; ? = inconclusive; · = no result shown. This excerpt belongs to a sample that is enriched for hits.

SMILES	PD-1 reverse act	MITF inh	Shh pathway inh
CN(C)CCNc1cc(-c2cccnc2)nc2ccccc12	0	6	15
Cc1noc(C)c1NC(=O)N(C)C[C@@H]1OCCCC[C@@H](C)Oc2ccc(NS(=O)(=O)c3cn(C)cn3)cc2C(=O)N([C@H](C)CO)C[C@@H]1C	1	2	·
COc1ccc(-c2nnc(Nc3cccc(C(F)(F)F)c3)c3ccccc23)cc1	-1	52	87*
C[C@H]1CN([C@@H](C)CO)C(=O)c2cc(NC(=O)Nc3ccccc3)ccc2O[C@H]1CN(C)S(=O)(=O)c1cn(C)cn1	0	-8	15
COC(=O)c1sc2c(C)cc(Cl)c(C)c2c1C(=O)Oc1ccccc1	-1	11	-18
CCOC(=O)c1cnc2c(c(C3CC3)nn2C)c1N1CCOCC1	0	0	·
COc1ccc(CN(C)C[C@@H]2OCCCC[C@@H](C)Oc3ccc(NS(=O)(=O)c4ccc(OC)cc4)cc3C(=O)N([C@H](C)CO)C[C@@H]2C)cc1	1	-7	·
C[C@H]1CN([C@@H](C)CO)C(=O)Cc2cc(NC(=O)c3ccncc3)ccc2O[C@@H]1CN(C)Cc1ccncc1	1	-1	-2
C[C@@H]1CN([C@H](C)CO)C(=O)Cc2cc(NS(C)(=O)=O)ccc2O[C@H]1CN(C)CC1CC1	3	-10	75*
Clc1ccc(Sc2cn[nH]c2-c2ccc3c(c2)OCCO3)cc1	-3	4	79*
CCOc1ccc(S(=O)(=O)NCc2ccccc2)cc1-c1nc2c(C(C)(C)C)nn(C)c2c(=O)[nH]1	-2	76	79*
CC1(C)CC[C@]2(C(=O)O)CC[C@]3(C)C(=CCC4[C@@]5(C)CC[C@H](O[C@@H]6O[C@H](C(=O)O)[C@@H](O[C@@H]7OC[C@@H](O)[C@H](O)[C@H]7O)[C@H](O)[C@H]6O)C(C)(C)C5CC[C@]43C)C2C1 (stereo partly drawn)	-9	13	105*
O=c1oc(Cl)c(Cl)c2ccccc12	·	46	79*
C[C@@H]1O[C@@H](O[C@H]2[C@H](O[C@H]3[C@H](O)[C@@H](C(=O)O)O[C@@H](O[C@H]4CC[C@@]5(C)C(CC[C@]6(C)C5CC[C@]57OC[C@@]8(CCC(C)(C)CC85)[C@H](O)C[C@]76C)C4(C)C)[C@@H]3O[C@@H]3O[C@H](CO)[C@@H](O[C@@H]4OC[C@@H](O)[C@H](O)[C@H]4O)[C@H](O)[C@H]3O)O[C@H](CO)[C@H](O)[C@@H]2O)[C@H](O)[C@H](O)[C@H]1O (stereo partly drawn)	-12	-15	42
Cc1ccc(S(=O)(=O)Nc2ccc3c(c2)C(=O)N([C@H](C)CO)C[C@H](C)[C@@H](CN(C)C(=O)NC2CCCCC2)O3)cc1	0	-1	·
Cc1ccc(S(=O)(=O)N[C@@H](Cc2ccccc2)C(=O)CCl)cc1	·	83	95*
C[C@@H]1CCCCO[C@H](CN(C)Cc2ccccc2)[C@@H](C)CN([C@H](C)CO)C(=O)c2cc(NS(=O)(=O)c3cn(C)cn3)ccc2O1	·	-6	-33
C[C@@H]1O[C@@H](O[C@H]2[C@H](O[C@H]3[C@H](O[C@H]4CC[C@@]5(C)C(CC[C@]6(C)C5CC=C5[C@@H]7CC(C)(C)C[C@@H](O)[C@]7(C)CC[C@]56C)[C@@]4(C)CO)O[C@H](C(=O)O)[C@@H](O)[C@@H]3O)OC[C@H](O)[C@@H]2O)[C@H](O)[C@H](O)[C@H]1O (stereo partly drawn)	0	-7	23
Cc1ccc(S(=O)(=O)N(C)C[C@H]2Oc3c(NC(=O)NC4CCCCC4)cccc3C(=O)N([C@H](C)CO)C[C@H]2C)cc1	-1	3	-3
COc1ccc(NC(=O)COc2cc(C)ccc2C)cc1NC(=O)c1ccco1	-2	-5	·
C[C@H](CO)N1C[C@H](C)[C@H](CN(C)C(=O)Nc2ccc3c(c2)OCO3)Oc2ccc(NS(=O)(=O)c3ccc(F)cc3)cc2CC1=O	1	-15	-3
O=C(Nc1ccc([N+](=O)[O-])cc1Cl)c1cc(Cl)ccc1O	·	106*	88*
CC1CCC2(NC1)OC1CC3C4CC=C5CC(O[C@@H]6O[C@H](CO)[C@@H](O[C@@H]7O[C@@H](C)[C@H](O)[C@@H](O)[C@H]7O)[C@H](O)[C@H]6O)CCC5(C)C4CCC3(C)C1C2C (stereo partly drawn)	1	3	6
COc1ccc(NC(=O)Nc2ccc3c(c2)C(=O)N([C@H](C)CO)C[C@@H](C)[C@@H](CN(C)Cc2ccc(Oc4ccccc4)cc2)O3)cc1	·	-7	96*
CCC/C=C/C=C/C1CC(O)C(O)C(O)C1CO (stereo not drawn)	1	-8	-12
SMILES	PD-1 reverse act	MITF inh	Shh pathway inh
CC(=O)N[C@H]1[C@H](O[C@H]2CC[C@@]3(C)C(CC[C@]4(C)C3CC=C3[C@@H]5CC(C)(C)CC[C@]5(C(=O)O)CC[C@]34C)C2(C)C)O[C@H](CO[C@@H]2OC[C@H](O)[C@H](O)[C@H]2O[C@@H]2OC[C@H](O)[C@H](O)[C@H]2O)[C@@H](O)[C@@H]1O (stereo partly drawn)	-13	19	109*
Cc1ccc(-c2csc3nnc(SCC(=O)c4ccc5c(c4)OCCO5)n23)cc1C	·	2	·
CC(C)OCCCNc1ncnc(N)c1[N+](=O)[O-]	1	-38	·
C[C@H](CO)N1C[C@H](C)[C@H](CN(C)S(=O)(=O)c2cn(C)cn2)Oc2c(NS(=O)(=O)c3cccs3)cccc2C1=O	2	-18	?
Cc1c(Cl)cccc1NC(=O)CN(c1cccc(F)c1)S(C)(=O)=O	0	9	·
C[C@H]1CN([C@@H](C)CO)C(=O)Cc2cc(NC(=O)CCN3CCOCC3)ccc2O[C@@H]1CN(C)S(=O)(=O)c1ccc(F)cc1	-1	-11	24
C/C=C(/C)C(=O)O[C@H]1[C@H](OC(=O)/C=C/c2ccccc2)[C@@]23C(CC1(C)C)[C@]1(CCC4[C@@]5(C)CC[C@H](O[C@@H]6O[C@H](C(=O)O)[C@@H](O)[C@H](O[C@@H]7O[C@H](CO)[C@H](O)[C@H](O)[C@H]7O[C@@H]7O[C@@H](C)[C@H](O)[C@@H](O)[C@H]7O[C@@H]7OC[C@](O)(CO)[C@H]7O)[C@H]6O[C@@H]6O[C@H](CO)[C@H](O)[C@H](O)[C@H]6O)C(C)(C)C5CC[C@@]4(C)[C@]1(C)C[C@H]2O)O[C@H]3O (stereo partly drawn)	-15	90*	88*
COc1ccc(-c2cc(-c3cccs3)nc(SC(C(=O)O)c3ccccc3)c2C#N)cc1 (stereo not drawn)	-6	30	·
CS(=O)(=O)N(CC(=O)Nc1ccc(Oc2ccccc2)cc1)C1CCCCC1	1	16	·
C=CC(C)(C)c1c2c(c(O)c3c(=O)c4ccc(O)c(O)c4oc13)C=CC(C)(C)O2	·	?	93*
C=C(C(=O)O[C@H]1C/C(C)=C\CC/C(CO)=C\[C@H]2OC(=O)C(=C)[C@H]12)C(O)CO (stereo partly drawn)	-3	-33	18
CCCc1nn(C)c2c(=O)[nH]c(-c3cc(S(=O)(=O)N4CCN(C)CC4)ccc3OCC)nc12	·	4	-51
CNC[C@H]1Oc2c(NC(=O)c3cc(C)nn3C)cccc2C(=O)N([C@@H](C)CO)C[C@H]1C	2	-13	-46
COc1ccc(C(=O)NCCn2cc(SC(C)c3ccccc3)c3ccccc32)cc1 (stereo not drawn)	-1	20	78*
COc1ccc(C(=O)NC(c2ccccc2)c2ccccc2)cc1	-1	7	23
C=C1C(=O)OC2/C=C(\CO)C(OC(C)=O)C/C=C(/C)CC(OC(=O)/C(C)=C\CO)C12 (stereo not drawn)	-6	-5	48
CN1CCc2c(-c3cccs3)nc(OCc3ccccc3Br)c(C#N)c2C1	-12	19	65*
Cc1ccc(-n2c(SCC(=O)Nc3ccc(Br)cc3)nnc2-c2cccs2)cc1	4	6	·
C/C=C(/C)C(=O)O[C@H]1C=C(CO)C(=O)[C@H](OC(=O)/C(C)=C/CO)[C@H]1C(C)C	-37	106*	46
COc1ccc(CN(C)C[C@H]2OCCCC[C@@H](C)Oc3ccc(NS(=O)(=O)c4ccc(C)cc4)cc3C(=O)N([C@H](C)CO)C[C@@H]2C)cc1	·	1	65*
CNC(=O)COc1ccc(Nc2nnc(-c3ccc(OC)cc3)c3ccccc23)cc1	·	-12	·
CNC[C@@H]1Oc2ccc(NC(=O)CCCN(C)C)cc2C(=O)N([C@H](C)CO)C[C@H]1C	1	-6	-58
COc1ccccc1NC(=O)Cn1cnc2sc3c(c2c1=O)CCC(C)C3 (stereo not drawn)	-1	32	·
O=C(c1ccc(F)cc1)C1CCN(CCn2c(=O)[nH]c3ccccc3c2=O)CC1	3	-1	17
O=C1C=C(c2ccc(Br)cc2)OC(=O)C1C(=O)c1ccc(Br)cc1 (stereo not drawn)	0	-21	·

Source: PubChem (Broad Institute)
